Results taken from PubChem BioAssay (NCI).
Several values for one entry are separate records, joined by “and”; a condition that tells them apart may be missing. Identical values can stand only once. About 79,000 compounds went through this panel and 15% of them were active in at least one assay; those are over-represented in the sample as a whole. Activity calls are given as the source filed them. No stated cut-off is given here; in the data, active means growth inhibition above about 70%; inactive means the rest.

How the values were obtained:
[1] = NCI Yeast Anticancer Drug Screen. Data for the rad52 strain (AID 147);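 further: 0% = growth of vehicle-treated control cultures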; conditions: S. cerevisiae rad52 mutant growth inhibition, stronger effect = higher value
How it was run: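 Vehicle-treated cultures served as the reference for growth inhibition of compound-exposed yeast bearing a DNA repair mutation.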

[2] = NCI Yeast Anticancer Drug Screen. Data for the wt1 strain (AID 149);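 further: 0% = growth of vehicle-treated wt1 cultures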; conditions: S. cerevisiae wt1 strain (SPY 50644) growth inhibition, stronger effect = higher value
How it was run: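 wt1 yeast, compound-treated; % growth inhibition vs vehicle control.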

[3] = NCI Yeast Anticancer Drug Screen. Data for the rad50EPP+ strain (AID 151);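 further: 0% = growth of vehicle-treated control cultures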; conditions: S. cerevisiae rad50 mutant strain, stronger effect = higher value
How it was run: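 In this screen, rad50EPP+ yeast were exposed to compounds. Growth inhibition was scored against vehicle-treated controls.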

[4] = NCI Yeast Anticancer Drug Screen. Data for the rad50 strain (AID 155);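 further: 0% = growth of vehicle-only cultures of the same strain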; conditions: S. cerevisiae rad50 strain growth inhibition, stronger effect = higher value
How it was run: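 Genetically altered yeast (DNA repair pathway); compound treatment; growth inhibition vs vehicle ctrl.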

[5] = NCI Yeast Anticancer Drug Screen. Data for the mec2-1 strain (AID 157); conditions: S. cerevisiae mec2-1 strain, stronger effect = higher value
How it was run: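 Vehicle-treated cultures served as reference for growth inhibition of compound-exposed mec2-1 yeast.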

[6] = NCI Yeast Anticancer Drug Screen. Data for the rad14 strain (AID 159);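 further: 0% = growth of vehicle-treated control cultures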; conditions: S. cerevisiae rad14 strain growth inhibition, stronger effect = higher value
How it was run: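 Test compounds were applied to a repair-deficient yeast strain. Its growth was then compared with that of cultures given vehicle alone, and inhibition was expressed relative to those controls.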

[7] = NCI Yeast Anticancer Drug Screen. Data for the sgs1 mgt1 strain (AID 161);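 further: 0% = growth of cultures given vehicle only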; conditions: S. cerevisiae sgs1 mgt1 strain, stronger effect = higher value
How it was run: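 Test agents were incubated with a DNA-repair-mutant yeast strain. Growth was then read and compared against vehicle-treated controls.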

[8] = NCI Yeast Anticancer Drug Screen. Data for the cln2 rad14 strain (AID 165);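 further: 0% = growth equal to vehicle treated cultures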; conditions: S. cerevisiae cln2 rad14 strain, stronger effect = higher value
How it was run: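 Each compound was tested on cln2 rad14 yeast. Inhibition of growth was calculated against vehicle-exposed controls.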

[9] = NCI Yeast Anticancer Drug Screen. Data for the bub3 strain (AID 167); conditions: S. cerevisiae bub3 mutant strain, stronger effect = higher value
How it was run: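 Yeast carrying a defined mutation is treated with each compound, and growth is compared with that of vehicle-exposed cells to give inhibition.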

[10] = NCI Yeast Anticancer Drug Screen. Data for the wt2 strain (AID 169);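 further: 0% = growth of vehicle-treated yeast cultures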; conditions: S. cerevisiae wt2 strain growth inhibition, stronger effect = higher value
How it was run: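 Inhibition of yeast growth was determined after compound treatment, normalised to controls receiving only vehicle.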

[11] = NCI Yeast Anticancer Drug Screen. Data for the mlh1 strain (AID 171);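 further: 0% = growth of vehicle-treated control cultures of the same strain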; conditions: S. cerevisiae mlh1 strain growth inhibition, stronger effect = higher value
How it was run: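 Vehicle-normalised growth inhibition of a repair- or checkpoint-altered yeast strain following compound treatment.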

[12] = NCI Yeast Anticancer Drug Screen. Data for the sgs1 strain (AID 173);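 further: 0% = growth of vehicle-only control cultures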; conditions: S. cerevisiae sgs1 mutant, stronger effect = higher value
How it was run: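 Screen format: yeast with repair or checkpoint alterations, compound exposure, growth read relative to vehicle.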

[13] = NCI Yeast Anticancer Drug Screen. Data for the mlh1 rad18 strain (AID 175); conditions: S. cerevisiae mlh1 rad18 strain growth inhibition, stronger effect = higher value
How it was run: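 Vehicle-treated cultures served as the reference for growth inhibition in a yeast strain carrying DNA damage repair alterations exposed to each compound.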

[14] = NCI Yeast Anticancer Drug Screen. Data for the rad18 strain (AID 177); conditions: S. cerevisiae rad18 mutant growth inhibition, stronger effect = higher value
How it was run: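 Test articles were incubated with altered yeast defective in DNA damage repair. Results are given as inhibition of growth versus vehicle.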

[15] = NCI Yeast Anticancer Drug Screen. Data for the CLN2oe strain (AID 163);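 further: 0% = growth of vehicle-only control cultures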; conditions: S. cerevisiae CLN2oe strain, stronger effect = higher value
How it was run: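 Inhibition relative to vehicle-treated yeast is reported. Cells: strain with genetic alteration in cell-cycle control, grown with compound.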

[16] = at 5.0 µM (retest, dose inferred, filed as 0.5)
[17] = at 50.0 µM (retest, dose inferred, filed as 5.0)

Measured: growth inhibition

O=Nn1c2ccccc2c2ccccc21
inactive: [1]; at 1.2 µM -15% | [1]; at 3.7 µM -18% | [1]; at 11.0 µM -22% | [1]; at 33.0 µM 5% | [1]; at 100.0 µM 68% | [2]; at 1.2 µM 2% | [2]; at 3.7 µM 21% | [2]; at 11.0 µM 7% | [2]; at 33.0 µM 9% | [2]; at 100.0 µM 60% | [3]; at 1.2 µM 0% | [3]; at 3.7 µM 18% | [3]; at 11.0 µM 9% | [3]; at 33.0 µM 50% | [4]; at 1.2 µM 12% | [4]; at 3.7 µM -1% | [4]; [16] -13% | [4]; at 11.0 µM -3% | [4]; at 33.0 µM 23% | [4]; [17] 13% | [4]; at 50.0 µM 27.5% and 25.4% | [5]; at 1.2 µM -17% | [5]; at 3.7 µM 2% | [5]; [16] -1% | [5]; at 11.0 µM 1% | [5]; at 33.0 µM 21% | [5]; [17] 9% | [5]; at 50.0 µM 16.7% and 11.6% | [5]; at 100.0 µM 65% | [6]; at 1.2 µM 10% | [6]; at 3.7 µM 6% | [6]; at 11.0 µM 11% | [6]; at 33.0 µM 49% | [7]; [16] 2% | [7]; [17] -10% | [7]; at 50.0 µM 5.25% and 16.6% | [8]; [16] 5% | [8]; [17] 67% | [8]; at 50.0 µM 3.15% and 40.1% | [9]; at 1.2 µM -7% | [9]; at 3.7 µM -9% | [9]; [16] -28% | [9]; at 11.0 µM -14% | [9]; at 33.0 µM -3% | [9]; at 50.0 µM 1.5% and 66% | [9]; at 100.0 µM 59% | [10]; at 1.2 µM -46% | [10]; at 3.7 µM -34% | [10]; at 11.0 µM -28% | [10]; at 33.0 µM -15% | [10]; at 100.0 µM 62% | [11]; at 1.2 µM 27% | [11]; at 3.7 µM 27% | [11]; at 11.0 µM 19% | [11]; at 33.0 µM 56% | [12]; at 1.2 µM -3% | [12]; at 3.7 µM 5% | [12]; at 11.0 µM 10% | [12]; at 33.0 µM 7% | [12]; at 100.0 µM 66% | [13]; [16] -16% | [13]; [17] 16% | [13]; at 50.0 µM 21.5% and 15.5% | [14]; at 1.2 µM 9% | [14]; at 3.7 µM 7% | [14]; at 11.0 µM -9% | [14]; at 33.0 µM 24%
active: [3]; at 100.0 µM 79% | [4]; at 100.0 µM 83% | [6]; at 100.0 µM 92% | [9]; [17] 95% | [11]; at 100.0 µM 93% | [14]; at 100.0 µM 86%

N#Cc1sc2c(c1OC(=O)c1ccco1)c(=O)n(-c1ccccc1)c(=S)n2-c1ccccc1
active: [4]; [17] 94% | [4]; at 50.0 µM 94.6% | [5]; [17] 82% | [5]; at 50.0 µM 95% | [7]; [17] 95% | [7]; at 50.0 µM 95.7% | [8]; [17] 91% | [8]; at 50.0 µM 94% | [13]; [17] 94% | [13]; at 50.0 µM 95.2%
inactive: [1]; at 1.2 µM 0% | [1]; at 3.7 µM 1% | [1]; at 11.0 µM -1% | [1]; at 33.0 µM 0% | [1]; at 100.0 µM 0% | [2]; at 1.2 µM -3% | [2]; at 3.7 µM -4% | [2]; at 11.0 µM -1% | [2]; at 33.0 µM -1% | [2]; at 100.0 µM 0% | [3]; at 1.2 µM 9% | [3]; at 3.7 µM 6% | [3]; at 11.0 µM 11% | [3]; at 33.0 µM 8% | [3]; at 100.0 µM 5% | [4]; at 1.2 µM 0% | [4]; at 3.7 µM 2% | [4]; [16] 3% | [4]; at 11.0 µM 1% | [4]; at 33.0 µM 0% | [4]; at 100.0 µM -1% | [5]; at 1.2 µM -1% | [5]; at 3.7 µM -1% | [5]; [16] 7% | [5]; at 11.0 µM -2% | [5]; at 33.0 µM -6% | [5]; at 100.0 µM 0% | [6]; at 1.2 µM 1% | [6]; at 3.7 µM 1% | [6]; at 11.0 µM 3% | [6]; at 33.0 µM 2% | [6]; at 100.0 µM -2% | [7]; [16] 0% | [15]; at 1.2 µM -2% | [15]; at 3.7 µM -1% | [15]; at 11.0 µM 4% | [15]; at 33.0 µM -1% | [15]; at 100.0 µM -6% | [8]; [16] 23% | [10]; at 1.2 µM -1% | [10]; at 3.7 µM -1% | [10]; at 11.0 µM -2% | [10]; at 33.0 µM -9% | [10]; at 100.0 µM 3% | [11]; at 1.2 µM -4% | [11]; at 3.7 µM -2% | [11]; at 11.0 µM -2% | [11]; at 33.0 µM -5% | [11]; at 100.0 µM -3% | [12]; at 1.2 µM 0% | [12]; at 3.7 µM 1% | [12]; at 11.0 µM 0% | [12]; at 33.0 µM 1% | [12]; at 100.0 µM 0% | [13]; [16] 59% | [14]; at 1.2 µM 0% | [14]; at 3.7 µM 1% | [14]; at 11.0 µM -17% | [14]; at 33.0 µM 2% | [14]; at 100.0 µM -1%

COCCCN(Cc1cc(OC)c(OC)c(OC)c1)C(=S)Nc1cccc(Cl)c1
inactive: [1]; at 1.2 µM 20% | [1]; at 3.7 µM 12% | [1]; at 11.0 µM 7% | [1]; at 33.0 µM 23% | [1]; at 100.0 µM 46% | [2]; at 1.2 µM 15% | [2]; at 3.7 µM 12% | [2]; at 11.0 µM 9% | [2]; at 33.0 µM 15% | [2]; at 100.0 µM 24% | [3]; at 1.2 µM -12% | [3]; at 3.7 µM -21% | [3]; at 11.0 µM -28% | [3]; at 33.0 µM -6% | [3]; at 100.0 µM -9% | [4]; at 1.2 µM -24% | [4]; at 3.7 µM -13% | [4]; [16] 43% | [4]; at 11.0 µM -14% | [4]; at 33.0 µM -8% | [4]; [17] 69% | [4]; at 50.0 µM 22.7% | [4]; at 100.0 µM 40% | [5]; at 1.2 µM -12% | [5]; at 3.7 µM 4% | [5]; [16] 51% | [5]; at 11.0 µM -19% | [5]; at 33.0 µM -18% | [5]; [17] 56% | [5]; at 50.0 µM -9.3% | [5]; at 100.0 µM 20% | [7]; [16] -32% | [7]; [17] 4% | [7]; at 50.0 µM 24.4% | [15]; at 1.2 µM 0% | [15]; at 3.7 µM -9% | [15]; at 11.0 µM -30% | [15]; at 33.0 µM -26% | [15]; at 100.0 µM 1% | [8]; [16] 41% | [8]; [17] 46% | [8]; at 50.0 µM 17.4% | [9]; at 1.2 µM -3% | [9]; at 3.7 µM 0% | [9]; [16] 5% | [9]; at 11.0 µM -2% | [9]; at 33.0 µM 30% | [10]; at 1.2 µM 5% | [10]; at 3.7 µM -3% | [10]; at 11.0 µM -9% | [10]; at 33.0 µM 14% | [10]; at 100.0 µM 43% | [11]; at 1.2 µM 0% | [11]; at 3.7 µM -19% | [11]; at 11.0 µM -38% | [11]; at 33.0 µM -30% | [11]; at 100.0 µM 31%
active: [9]; [17] 79% | [9]; at 50.0 µM 72.2% | [9]; at 100.0 µM 72%
